According to PubChem BioAssay AID651899 (Broad Institute, 2012):
Potency and affinity values are given separately. Active and inactive are the calls of the source. Entries that show only a call come without a potency. The rule behind the calls is not given here.

Test: cytotoxicity in HEK293 cells, dose response, cytotoxicity control, cell-based, plate reader, cherry-pick (AID 651899);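 note: cells exposed to compound for 48 hours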
Details: series mostly up to 26 µM
With `O=C(C[C@@H]1C[C@@H]2c3cc(NC(=O)c4cccnc4)ccc3O[C@@H]2[C@@H](CO)O1)NCCc1ccccc1` the outcome was “inactive”.
For `COC(=O)c1c(C(=O)OC)c(-c2cccc(F)c2)n2c1CS(=O)C2` (stereo unspecified), the outcome was “inactive”.
With `CC(=O)c1ccc(N2CCN(C(=O)c3ccc4c(c3)OCO4)CC2)cc1` the outcome was “inactive”.
With `Cn1nnc2cc(C(=O)N3CCC(c4ccccc4)C3)ccc21` (stereo unspecified) the outcome was “inactive”.
With `CC(CNC(=O)CCCn1ncn2c(cc3occc32)c1=O)c1ccccc1` (stereo unspecified) the outcome was “inactive”.
For `CC1=CC2=NC(=O)/C(=C\c3cc(C)n(-c4ccccc4F)c3C)C(=N)N2O1`, the outcome was “inactive”.
For `NC(=O)c1ccc(Oc2cccc3cccnc23)c([N+](=O)[O-])c1`, the outcome was “inactive”.
In the case of `COc1ccc(-c2ccc3c(c2)C2CC3CCN2)cc1` (stereo unspecified), the outcome is reported as “inactive”.
In the case of `Cc1nc2nc(SCC(=O)NCc3ccco3)nn2c(C)c1Cc1c(F)cccc1Cl`, the outcome is reported as “inactive”.
In the case of `CCOCCCNC(=O)CSc1nc2nc(C)c(Cc3ccccc3)c(C)n2n1`, the outcome is reported as “inactive”.
In the case of `COc1cccc(CNC(=O)c2ccc(NC(=O)C3=CSCCO3)cc2)c1`, the outcome is reported as “inactive”.
With `CC(=O)c1ccc(N2CCN(C(=O)c3ccc4nc[nH]c4c3)CC2)cc1` the outcome was “inactive”.
With `Cc1cccc(-n2c(SCC(=O)N(C)C3CCS(=O)(=O)C3)nc3ccccc3c2=O)c1C` (stereo unspecified) the outcome was “inactive”.
With `CCCOC(=O)c1cccc(NC(=O)c2cccnc2)c1` the outcome was “inactive”.
In the case of `COc1ccc(Cc2c(-c3ccc(OC)c(OC)c3)nc3ccc(C)cn23)c(C)c1`, the outcome is reported as “inactive”.
For `O=C(C[C@H]1C[C@H]2c3cc(NC(=O)c4cccnc4)ccc3O[C@H]2[C@H](CO)O1)NCc1ccccn1`, the outcome was “inactive”.
